Inconclusive results are not listed. Activity calls are given as the source filed them. Rule for the calls: active = hit-call score of the fitted dose curve at least 0.9, where 1 is the maximum; inconclusive = response in the unintended direction; inactive = score below 0.9.
Biological target: human Retinoid X Receptor beta (RXRb), RXRB (gene 6257) (UniProt P28702)
Assay: ATG_RXRb_TRANS: Attagene TRANS-FACTORIAL HepG2 Assay for human Retinoid X Receptor beta (RXRb) (AID 2283013)
Protocol: ATG_TRANS is a cell-based, multiplexed-readout assay that uses HepG2, a human liver cell line, with measurements taken at 24 hours after chemical dosing in a 24-well plate.ATG_RXRb_TRANS is one of 30 assay component(s) measured or calculated from the ATG_TRANS assay. It is designed to make measurements of mRNA induction, a form of inducible reporter, as detected with fluorescence intensity signals by Reverse transcription polymerase chain reaction (RT-PCR) and Capillary electrophoresis technology.Data from the assay component ATG_RXRb_TRANS was analyzed into 1 assay endpoint. This assay endpoint, ATG_RXRb_TRANS, was analyzed in the positive analysis fitting direction relative to DMSO as the negative control and baseline of activity. Using a type of inducible reporter, measures of mRNA for gain-of-signal activity can be used to understand the reporter gene at the transcription factor-level as they relate to the gene RXRB. Furthermore, this assay endpoint can be referred to as a primary readout, because this assay has produced multiple assay endpoints where this one serves a reporter gene function. To generalize the intended target to other relatable targets, this assay endpoint is annotated to the nuclear receptor intended target family, where the subfamily is non-steroidal.
Human liver HepG2 cells are transiently transfected with multiple reporter transcription units (MRTUs) in 6-well plates using FuGene 6 reagent (Roche; 3 ml FuGene/1 mg DNA). The MRTU constructs are regulated by a cis-regulating element (promoter). […] A major difference between the CIS and TRANS system is that in CIS activities of endogenous TFs are measured, whereas the TRANS assay evaluates changes in activities of exogenous, chimeric NR-Gal4 proteins. […] At the end of 24 hour incubation, total RNA was isolated using TriZol reagent (Invitrogen). The isolated RNA is then reverse-transcribed using oligo(dT) primer and Mo-MLV reverse transcriptase (Invitrogen) with DNAse I (Ambion) treatment for 30 min. The one-tenth of the produced cDNA was amplified by PCR using Taq DNA polymerase (Invitrogen) and two reporter sequence-specific primers. The PCR products were fluorescently labeled by primer extension with 6-arboxyfluorescein (6-FAM) 5'-labeled reporter sequence-specific primer (2 min at 95 C, 20 s at 68 C and 10 min at 72 C) and these products were digested with 5U of HpaI (New England Biolabs) for 2h at 37 C. The fragments were purified using Qiaquick PCR columns (Qiagen), analyzed on an ABI 3130xL genetic analyzer (Applied Biosystems) with peak positions identified by using a set of X-rhodamine (ROX)-labeled MapMarker1000 molecular weight standards (BioVentures). The raw capillary electrophoresis data was processed using Attagraph software (Attagene).

human Retinoid X Receptor beta (RXRb), RXRB (gene 6257), sequence (P28702 whole entry, looked up): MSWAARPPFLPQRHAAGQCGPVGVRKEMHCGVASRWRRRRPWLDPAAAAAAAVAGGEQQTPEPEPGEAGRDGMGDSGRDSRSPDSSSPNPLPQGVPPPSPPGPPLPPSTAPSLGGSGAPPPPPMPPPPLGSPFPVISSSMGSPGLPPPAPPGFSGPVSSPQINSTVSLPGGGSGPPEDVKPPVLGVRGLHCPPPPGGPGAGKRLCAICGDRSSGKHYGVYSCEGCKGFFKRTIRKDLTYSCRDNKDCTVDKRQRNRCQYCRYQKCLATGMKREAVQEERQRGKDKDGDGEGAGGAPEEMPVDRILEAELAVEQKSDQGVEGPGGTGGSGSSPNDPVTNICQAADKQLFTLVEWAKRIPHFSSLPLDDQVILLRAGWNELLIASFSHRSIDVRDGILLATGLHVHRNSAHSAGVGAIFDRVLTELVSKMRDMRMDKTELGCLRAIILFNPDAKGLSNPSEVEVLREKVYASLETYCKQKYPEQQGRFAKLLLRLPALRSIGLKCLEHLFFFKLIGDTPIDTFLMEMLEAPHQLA

Structure (SMILES) | AC50 | outcome
C#C[C@]1(O)CC[C@H]2[C@@H]3CCC4=Cc5oncc5C[C@]4(C)[C@H]3CC[C@@]21C | 154 µM (active) | –
CC1(C)CCC(C)(C)c2cc(C(=O)Nc3ccc(C(=O)O)cc3)ccc21 | – | inactive
CCCCCCCCCCCCOCCO | 33.4 µM (active) | –
CCC(C)CCCC(C)(C)O (stereo not given) | – | inactive
Cc1ccc(O)c(C(C)(C)C)c1 | 9 µM (active) | –
CCCCCCCCCCCCCOS(=O)(=O)O | 12.9 µM (active) | –
CCc1c(C)cc(N)c(CC)c1N | – | inactive
Fc1c(F)c(F)c(Br)c(F)c1F | – | inactive
CCCCN | – | inactive
Sc1nc(S)nc(S)n1 | – | inactive
C=C(C)C(=O)O[C@H]1C[C@@H]2CC[C@@]1(C)C2(C)C | 100 µM (active) | –
NC(=O)c1ccccc1Cl | – | inactive
CCCCC(CC)COCCC#N (stereo not given) | 51.1 µM (active) | –
CC1CCC(C(C)CS)CC1S (stereo not given) | 59.9 µM (active) | –
C=C(C)[C@@H]1CCC2=CC(=O)C[C@@H](C)[C@]2(C)C1 | – | inactive
COCCCOc1ccnc(CS(=O)c2nc3ccccc3[nH]2)c1C (stereo not given) | – | inactive
ClCCCl | – | inactive
CC(C=O)Cc1ccc(C(C)C)cc1 (stereo not given) | – | inactive
OC1OC[C@@H](O)[C@H](O)[C@H]1O (stereo not given in full) | – | inactive
CCC(O)CO (stereo not given) | – | inactive

Structure (SMILES) | AC50 | outcome
[Ca+2] | – | inactive
C=CCOc1nc(OCC=C)nc(OCC=C)n1 | 81 µM (active) | –
C=O | – | inactive
COc1nc(C)nc(N)n1 | – | inactive
c1ccc2sc(SN(C3CCCCC3)C3CCCCC3)nc2c1 | – | inactive
O=C1CCCCCCCCCCCCCCO1 | 100 µM (active) | –
Cc1cccc(Nc2ccccc2C(=O)O)c1C | – | inactive
NCCNCCN | – | inactive
CC(C)(C)c1n[nH]c(=S)n(N)c1=O | – | inactive
Cc1ccc2sc3cccc(C)c3c2c1 | – | inactive
CC(C)[C@H]1CC[C@@H](C)CC1=O | – | inactive
CCCc1ccccc1O | 65.7 µM (active) | –
Cc1cc(C2(c3cc(C)c(O)cc3C)OS(=O)(=O)c3ccccc32)c(C)cc1O | – | inactive
CCCCCCCCCC=O | 59 µM (active) | –
CC(C)c1ccc(C(C)C)cc1 | 66.5 µM (active) | –
CCc1ccc(C=O)cc1 | – | inactive
Nc1nc2ccc([N+](=O)[O-])cc2s1 | – | inactive
O=C1c2ccccc2C(=O)N1SC1CCCCC1 | 44.4 µM (active) | –
CC1(C)[C@H]2CC[C@]1(C)[C@H](O)C2 | – | inactive
CC(C)(COC(=O)c1ccccc1)COC(=O)c1ccccc1 | – | inactive

Source: PubChem BioAssay (EPA / NIEHS)
